Measurements: PubChem BioAssay (Tox21)
Inconclusive results are not listed. Active and inactive are the calls of the source. Unless noted, the call rests on the fitted dose curve; in most records, active means well fitted curve in the direction sought with a large enough effect in the repeat runs; inconclusive means weak or mixed curves; inactive means no such curve, though single readings can be large; an effect the other way counts as inactive or inconclusive.

Experiments:
[1] = target: Thyrotropin receptor (Homo sapiens) (UniProt P16473); assay: qHTS assay to identify small molecule antagonists of the thyroid stimulating hormone receptor (TSHR) signaling pathway (AID 1259385; calls by dose curve; further: nearly all actives have a fitted effect of over 20% in size)
Outline: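 TSHR-HEK293 cells (800/well) plated 18 h, then compounds with Ro20-1724 and TSH at 1.5 ng/mL final, 30 min at room temperature. cAMP quantified by HTRF (cAMP-d2/anti-cAMP-cryptate, 1 h); 15 concentrations in triplicate.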

[2] = qHTS assay to identify small molecule agonists of the estrogen receptor alpha (ER-alpha) signaling pathway in the presence of an antagonist - cell viability counter screen (AID 1259386);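 further: series mostly up to about 92 µM; cells exposed to compounds for 22 h at 37 °C before the viability read; nearly all actives have a fitted effect of over 30% in size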
Outline: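 VM7Luc4E2, stripped-serum pre-culture 5 d; 24hr plating; +ICI-182,780 10.0nM final; cpds 15 conc, 22hr, 37C/5% CO2; CellTiter-Fluor added at 21hr, fluorescence 1hr later.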

[3] = target: Progesterone receptor (Homo sapiens) (UniProt P06401); assay: qHTS assay to identify small molecule agonists of the progesterone receptor (PR) signaling pathway (AID 1346784; calls by dose curve; further: nearly all actives have a fitted effect of over 30% in size)
Outline: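 PR-UAS-bla HEK 293T cells carrying a UAS-driven beta-lactamase reporter were seeded in medium with 2% charcoal-stripped FBS, preincubated 6 hr at 37C, then exposed to compounds in DMSO for 16 hr; agonism was read by LiveBLAzer B/G FRET fluorescence.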

[4] = target: Progesterone receptor (Homo sapiens) (UniProt P06401); assay: qHTS assay to identify small molecule antagonists of the progesterone receptor (PR) signaling pathway (AID 1346795; active means well fitted inhibition curve with a large enough effect in the signal ratio in the repeat runs, not every such curve was filed as active; the % refers to the signal ratio; further: potency means the concentration at half of the fitted maximal effect)
Outline: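 PR-UAS-bla HEK293T cells carrying a UAS-driven beta-lactamase reporter were plated in medium with 2% charcoal-stripped FBS and rested 6 hr at 37C. Compounds were added with 1 nM R5020 (final) for 16 hr, then FRET substrate loaded 2 hr at room temperature.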

[5] = qHTS assay to identify small molecule antagonists of the progesterone receptor (PR) signaling pathway - cell viability counter screen (AID 1346798); further: nearly all actives have a fitted effect of over 50% in size; further: potency means the concentration at half of the fitted maximal effect
Outline: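 PR-UAS-bla HEK293T cells in medium with 2% charcoal-stripped FBS were treated with compounds plus R5020 for 16 hr at 37C. Cell viability was then read by CellTiter-Glo luminescence after 30 min at room temperature in the same wells.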

[6] = qHTS assay to identify small molecule agonists of the progesterone receptor (PR) signaling pathway - cell viability counter screen (AID 1346799; calls by dose curve; further: nearly all actives have a fitted effect of over 45% in size)
Outline: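 PR-UAS-bla HEK293T cells, 3,000 per well in medium with 2% charcoal-stripped FBS, were preincubated 6 hr at 37C, then exposed to compounds for 16 hr; viability was read as CellTiter-Glo luminescence after 30 min at room temperature.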

[7] = qHTS assay to identify small molecule antagonists of the TGF-beta/Smad signaling pathway - cell viability counter screen (AID 1346824); further: nearly all actives have a fitted effect of over 50% in size
Outline: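 SBE-bla HEK 293T cells, incubated overnight, then compound plus 0.25 ng/mL TGF-beta1 (stock added) for 5 hr at 37 C. Viability was read in the same wells by CellTiter-Glo luminescence after 30 min at room temperature.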

[8] = qHTS assay to identify small molecule agonists of the TGF-beta/Smad signaling pathway - cell viability counter screen (AID 1346829); further: top concentration of the series differs between compounds; nearly all actives have a fitted effect of over 45% in size
Outline: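 Cytotoxicity counter screen: CellTiter-Glo luminescence (30 min, room temperature) measured in the SBE-bla HEK 293T reporter wells after 5 hr compound treatment at 37 C and the 2 hr substrate step.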

[9] = qHTS assay to identify small molecule agonists of the TGF-beta/Smad signaling pathway (AID 1346859; active means well fitted activation curve with a large enough effect in the signal ratio in the repeat runs, not every such curve was filed as active; the % refers to the signal ratio; further: series mostly up to about 77 µM)
Outline: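 HEK 293T cells stably carrying a beta-lactamase reporter driven by the Smad binding element were seeded overnight, exposed to DMSO-dissolved compounds for 5 hr at 37 C, 5% CO2, then loaded with FRET substrate for 2 hr at room temperature.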

[10] = target: Thyrotropin-releasing hormone receptor (Homo sapiens) (UniProt P34981); assay: qHTS assay to identify small molecule antagonists of the thyrotropin-releasing hormone receptor (TRHR) signaling pathway (AID 1346877; active means well fitted inhibition curve with a large enough effect in the repeat runs, not every such curve was filed as active; further: series mostly up to about 51 µM)
Outline: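 Intracellular calcium fluorescence, read kinetically every second over 3 min, reports TRH-evoked signalling in HEK293 cells carrying TRHR. Test compounds were added 5 min ahead of a 1 nM TRH challenge.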

Measured: Potency

Sequence of Thyrotropin-releasing hormone receptor (Homo sapiens) (P34981 whole entry, looked up): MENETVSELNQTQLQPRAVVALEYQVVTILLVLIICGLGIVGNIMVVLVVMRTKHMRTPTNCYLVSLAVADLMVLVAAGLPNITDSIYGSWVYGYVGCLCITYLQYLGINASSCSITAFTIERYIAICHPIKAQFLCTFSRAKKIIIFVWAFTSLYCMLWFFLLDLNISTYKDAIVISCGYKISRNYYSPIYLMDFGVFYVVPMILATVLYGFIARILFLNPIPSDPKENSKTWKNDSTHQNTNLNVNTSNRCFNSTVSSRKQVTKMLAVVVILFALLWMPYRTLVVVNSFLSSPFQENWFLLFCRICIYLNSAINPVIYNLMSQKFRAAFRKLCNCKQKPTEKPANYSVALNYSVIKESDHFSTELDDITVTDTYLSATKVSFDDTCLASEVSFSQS
Sequence of Progesterone receptor (Homo sapiens) (P06401 whole entry, looked up): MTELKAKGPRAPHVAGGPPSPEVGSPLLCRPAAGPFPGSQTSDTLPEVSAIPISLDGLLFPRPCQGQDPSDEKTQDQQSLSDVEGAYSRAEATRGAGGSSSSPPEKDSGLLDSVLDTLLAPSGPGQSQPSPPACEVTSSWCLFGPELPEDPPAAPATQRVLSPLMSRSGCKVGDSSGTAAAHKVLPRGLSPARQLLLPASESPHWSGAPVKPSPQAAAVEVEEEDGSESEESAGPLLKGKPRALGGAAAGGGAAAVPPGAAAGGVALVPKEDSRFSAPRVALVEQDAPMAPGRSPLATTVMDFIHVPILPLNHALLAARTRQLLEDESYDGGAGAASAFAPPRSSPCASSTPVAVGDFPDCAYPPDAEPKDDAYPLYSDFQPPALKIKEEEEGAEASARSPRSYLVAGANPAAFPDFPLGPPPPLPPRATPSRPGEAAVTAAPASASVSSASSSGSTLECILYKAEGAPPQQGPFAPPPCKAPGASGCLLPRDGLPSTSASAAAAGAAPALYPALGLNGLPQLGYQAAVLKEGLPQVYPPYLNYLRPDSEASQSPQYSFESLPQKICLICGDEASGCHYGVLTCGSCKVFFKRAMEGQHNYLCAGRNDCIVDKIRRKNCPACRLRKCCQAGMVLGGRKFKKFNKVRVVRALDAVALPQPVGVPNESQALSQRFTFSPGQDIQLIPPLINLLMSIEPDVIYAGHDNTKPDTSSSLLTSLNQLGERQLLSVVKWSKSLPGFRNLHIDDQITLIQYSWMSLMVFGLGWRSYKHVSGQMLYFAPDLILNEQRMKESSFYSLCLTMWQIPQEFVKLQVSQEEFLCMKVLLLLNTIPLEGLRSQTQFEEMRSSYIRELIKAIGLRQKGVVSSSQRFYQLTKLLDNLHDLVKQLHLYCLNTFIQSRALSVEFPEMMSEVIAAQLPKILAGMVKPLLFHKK
Sequence of Thyrotropin receptor (Homo sapiens) (P16473 whole entry, looked up): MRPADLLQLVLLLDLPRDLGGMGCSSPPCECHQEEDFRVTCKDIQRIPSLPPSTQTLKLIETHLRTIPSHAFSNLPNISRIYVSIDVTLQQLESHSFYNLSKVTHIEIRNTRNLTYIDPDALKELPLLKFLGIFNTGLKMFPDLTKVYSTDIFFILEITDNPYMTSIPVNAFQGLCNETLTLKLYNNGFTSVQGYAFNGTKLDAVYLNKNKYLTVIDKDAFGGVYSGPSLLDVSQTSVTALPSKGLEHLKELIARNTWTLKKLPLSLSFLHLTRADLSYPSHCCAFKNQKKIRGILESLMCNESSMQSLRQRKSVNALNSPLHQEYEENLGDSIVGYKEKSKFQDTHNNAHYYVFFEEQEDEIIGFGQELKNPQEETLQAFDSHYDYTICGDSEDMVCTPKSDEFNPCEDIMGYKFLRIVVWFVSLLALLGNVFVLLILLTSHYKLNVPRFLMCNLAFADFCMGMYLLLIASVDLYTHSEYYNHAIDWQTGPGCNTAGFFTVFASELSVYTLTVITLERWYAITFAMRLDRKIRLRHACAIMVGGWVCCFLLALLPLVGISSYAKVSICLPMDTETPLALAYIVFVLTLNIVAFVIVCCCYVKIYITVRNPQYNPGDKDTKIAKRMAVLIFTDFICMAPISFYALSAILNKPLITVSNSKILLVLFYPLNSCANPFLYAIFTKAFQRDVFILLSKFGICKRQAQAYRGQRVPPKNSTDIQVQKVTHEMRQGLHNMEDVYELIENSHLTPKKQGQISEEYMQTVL

COCCOCCO
inactive: [1] | [2] | [3]

C[N+](C)(C)CCCl
inactive: all assays above

CCN(C)N=O
not listed: [10]
inactive: all other assays above

CC(C)O.CC(C)O.OCCN(CCO)CCO.OCCN(CCO)CCO.[Ti]
not listed: [9] | [10]
inactive: all other assays above

O=Cc1ccc2c(c1)OCO2
inactive: all assays above

CC/C(=N\OC/C=C/Cl)C1=C(O)CC(C2CCOCC2)CC1=O (configuration not stated)
not listed: [10]
inactive: all other assays above

C=COC(C)=O
not listed: [10]
inactive: all other assays above

CC(C)N(CCC(C(N)=O)(c1ccccc1)c1ccccn1)C(C)C (configuration not stated)
not listed: [9] | [10]
inactive: all other assays above

ClCC(Br)CBr (configuration not stated)
not listed: [9] | [10]
inactive: all other assays above

CCOS(C)(=O)=O
not listed: [10]
inactive: all other assays above

O=S(=O)(Cl)c1ccccc1
not listed: [10]
inactive: all other assays above

CNC(C)Cc1ccccc1OC (configuration not stated)
inactive: all assays above

Clc1cccc(SC2CCNCC2)n1
not listed: [9] | [10]
inactive: all other assays above

ClCc1cccc(Cl)c1
inactive: all assays above

c1ccc(CN2CCNCC2)cc1
not listed: [10]
inactive: all other assays above

Brc1ccccc1
inactive: all assays above

O=C(O)C(F)(F)C(F)(F)C(F)(F)C(F)(F)C(F)(F)C(F)(F)C(F)(F)C(F)(F)C(F)(F)F
not listed: [10]
inactive: all other assays above

NNC(=O)c1cccnc1
inactive: all assays above

c1ccoc1
inactive: all assays above

O=S1OC[C@@H]2[C@H](CO1)[C@]1(Cl)C(Cl)=C(Cl)[C@@]2(Cl)C1(Cl)Cl (some centres not stated)
active: [4] 30.6 µM
not listed: [10]
inactive: all other assays above

Sc1ccccc1Cl
inactive: all assays above

CC1Sc2c(C(=O)O)c(=O)c3cc(F)c(N4CCNCC4)cc3n21 (configuration not stated)
inactive: all assays above

CCOC(=O)C(Cl)C(C)=O (configuration not stated)
inactive: all assays above

NCCCNCCCN
inactive: all assays above

C=CC(=O)OCC(C)C
inactive: all assays above

Cl/C=C\Cl
inactive: all assays above

C=CCN1CC[C@]23c4c5ccc(O)c4O[C@H]2C(=O)CC[C@@]3(O)[C@H]1C5
not listed: [10]
inactive: all other assays above

Nc1nc(=S)[nH][nH]1
inactive: all assays above

Clc1cc(Cl)c(Cl)c(Cl)c1
not listed: [9] | [10]
inactive: all other assays above

O=C1C(Cl)C(CCl)CN1c1cccc(C(F)(F)F)c1 (configuration not stated)
active: [4] 30.6 µM | [5] 0.864 µM
inactive: all other assays above

CC(=O)NC1CCSC1=O (configuration not stated)
inactive: all assays above

ClCc1ccccc1
not listed: [10]
inactive: all other assays above

C=C(C#N)CCC#N
inactive: all assays above

C#CCOC(C(=O)OCCN(C)C)(c1ccccc1)c1ccccc1
not listed: [10]
inactive: all other assays above

CC1C(=O)C[C@]2(C(C)C)C[C@H]12 (some centres not stated)
not listed: [10]
inactive: all other assays above

O=NN1CCCCCC1
not listed: [9]
inactive: all other assays above

ClC=C(Cl)Cl
inactive: all assays above

Cn1cc[n+](C)c1 (tested in a mixture with another compound)
inactive: all assays above

CCBr
not listed: [9]
inactive: all other assays above

N#Cc1ccc(Cl)cc1
inactive: all assays above

Cl/C=C\C[N+]12CN3CN(CN(C3)C1)C2
inactive: all assays above

C=CC(=O)OCCCCO
not listed: [9]
inactive: all other assays above

C=CC(=O)OC
inactive: all assays above

CC(=O)[C@H]1CC[C@H]2[C@@H]3CC[C@H]4C[C@](C)(O)CC[C@]4(C)[C@H]3CC[C@]12C
inactive: all assays above

Nc1nc(N)nc(N)n1
inactive: all assays above

C[C@@H]1CC[C@H]2[C@@H](C)C(=O)O[C@@H]3O[C@@]4(C)CC[C@@H]1[C@]32OO4
not listed: [9]
inactive: all other assays above

c1ccc(C2CC2)c(OCC2=NCCN2)c1
inactive: all assays above

Clc1cccc2ccccc12
inactive: all assays above

CCCCCCCCCCOC(=O)c1ccccc1C(=O)OCCCCCCCCCC
inactive: all assays above

CCCCCC[N+](=O)[O-]
inactive: all assays above

C=CC(=O)OCC(C)O (configuration not stated)
inactive: all assays above

CC(C)(OO)c1ccccc1
inactive: all assays above

O=C(CBr)Nc1ccc(Cl)cc1C(=O)c1ccccc1F
active: [4] 21.1 µM
inactive: all other assays above
